Source: PubChem BioAssay (NCI)
Compounds without any hit were thinned out: in the full panel of roughly 83,000, 20% have a hit.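 Growth was measured after 48 h exposure to one concentration of compound in 96-well plates. Values under 10 count as active.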 A number with no mark means an inactive call. Calls of active or inactive are those of the source.

Columns and labels:
Test in all cases: NCI-60 one-dose screen, 48 h (100 = growth as untreated, 0 = no growth, -100 = all killed)
Details in all cases: 10 µM unless noted
NCI-H23 lung = system: NCI-H23 lung
NCI-H226 lung = system: NCI-H226 lung
NCI-H322M lung = system: NCI-H322M lung
HOP-62 NSCLC = system: HOP-62 NSCLC
NCI-H460 lung = system: NCI-H460 lung
HOP-92 NSCLC = system: HOP-92 NSCLC
NCI-H522 lung = system: NCI-H522 lung
A549/ATCC NSCLC = system: A549/ATCC NSCLC
786-0 renal = system: 786-0 renal
COLO 205 colon = system: COLO 205 colon
DU-145 prostate = system: DU-145 prostate
K-562 leukemia = system: K-562 leukemia
MALME-3M melanoma = system: MALME-3M melanoma
MDA-MB-231 breast = system: MDA-MB-231 breast
RXF 393 renal = system: RXF 393 renal
SF-268 CNS = system: SF-268 CNS
SF-295 CNS = system: SF-295 CNS
SF-539 CNS = system: SF-539 CNS
UACC-257 melanoma = system: UACC-257 melanoma
M14 melanoma = system: M14 melanoma

SMILES | growth (NCI-H23 lung) [%] | growth (NCI-H226 lung) [%] | growth (NCI-H322M lung) | growth (HOP-62 NSCLC) [%] | growth (NCI-H460 lung) [%] | growth (HOP-92 NSCLC) | growth (NCI-H522 lung) [%] | growth (A549/ATCC NSCLC) | growth (786-0 renal) [%] | growth (COLO 205 colon) | growth (DU-145 prostate) [%] | growth (K-562 leukemia) | growth (MALME-3M melanoma) | growth (MDA-MB-231 breast) | growth (RXF 393 renal) | growth (SF-268 CNS) [%] | growth (SF-295 CNS) [%] | growth (SF-539 CNS) | growth (UACC-257 melanoma) | growth (M14 melanoma)
Cc1cc(NCC(=O)Nc2ccc(-c3nc4ccccc4s3)cc2)no1 | 82.8 | 91 | 102% | 111 | 103 | 100% | 82.1 | 92.3% | 102 | 108% | 95.9 | 83% | 89.5% | 108% | 105% | 87.4 | 96.4 | 105% | 99.7% | 106%
COCCOc1cnc2ccn([C@H](C)c3nnc4c(F)cc(-c5cnn(C)c5)cn34)c(=O)c2c1 | 51.1 | 68.8 | 59.2% | 89.2 | 75.6 | 85.3% | 87.7 | 65.7% | 108 | 106% | 91.2 | 96.8% | 9.06% (active) | 63.9% | 81.2% | 85.9 | 67.4 | 99.1% | 69.1% | 91.6%
S=C(NCc1ccc2c(c1)OCO2)N1CCN(c2ncnc3c2oc2ccccc23)CC1 | 44.1 | 28.7 | 35.3% | 30.7 | 31.8 | 38.1% | 22.6 | 25.6% | 47.5 | 4.16% (active) | 35.4 | 19.4% | 51.1% | 57.1% | 50.7% | 42.2 | 26.4 | 39.7% | 9.31% (active) | 35.2%
COc1cc2c(c(OC)c1)C1c3ccccc3NC(=O)N1CC2 (stereo not given) | 24 | 51.5 | 34.9% | 51.6 | 11.3 | 28.7% | 39.6 | 22.7% | 41.4 | 16.1% | 13.2 | 12.5% | 28.5% | 32.2% | 9.03% (active) | 48.2 | 13.2 | -9.57% (active) | 56.4% | -18.6% (active)
CC(=O)Nc1cccc(-n2c(=O)n(C3CC3)c(=O)c3c(Nc4ccc(I)cc4F)n(C)c(=O)c(C)c32)c1 | 17.1 | 49.5 | 10.9% | 19.5 | 56.1 | -27% (active) | 34.6 | 28.4% | 56.2 | -12.9% (active) | 53 | 25.5% | -0.925% (active) | 18.6% | -15.2% (active) | 53 | 82.6 | 41.1% | -21.9% (active) | 1.71% (active)
Cc1ccc(Nc2nccc(N(C)c3ccc4c(C)n(C)nc4c3)n2)cc1S(N)(=O)=O | 15.6 | 27.5 | 7.5% (active) | 12.4 | 21.5 | -56.2% (active) | 10.7 | 5.92% (active) | 35.7 | -10.3% (active) | 39.4 | 7.01% (active) | 2.35% (active) | -2.02% (active) | -37.5% (active) | 45.4 | 31.1 | -45.2% (active) | -6.96% (active) | -3.62% (active)
O=C(NOC[C@H](O)CO)c1ccc(F)c(F)c1Nc1ccc(I)cc1F | 19.6 | 49.5 | 12.3% | 27.7 | 54 | -28% (active) | 44.8 | 21.4% | 71.2 | 0.302% (active) | 58.7 | 29.2% | -11.7% (active) | 20.9% | 2.18% (active) | 60.1 | 75 | 64.2% | -26.8% (active) | 3.66% (active)
